PubChem BioAssay AID1159580 (chemical genetic matrix, 2015)
The whole screen tested about 5,500 compounds, of which about 2,000 (36%) were called active. Not shown: some 18% with an inconclusive outcome. Cut-off read from the data, not from the text of the source: active = normalized growth mostly below about 0.91 (no sharp cut-off); inconclusive = no clear call, values can overlap the other calls; inactive = mostly above about 0.92. This is one part of the list.

Assay: chemical genetic growth profiling, strain panel (AID 1159580);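 note: tested at 20 µM; growth read once vehicle control cultures reached saturation at 30 °C; 1 = growth at the plate median or of vehicle wells; lower values mean less growth of the strain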
Details: growth OD
[1] = S. cerevisiae deletion strains, locus YHR030C, strain SLT2, active compounds read low
[2] = S. cerevisiae deletion strains, locus YHR079C, strain IRE1, active compounds read low
[3] = S. cerevisiae deletion strains, locus YJL095W, strain BCK1, active compounds read low
[4] = S. cerevisiae deletion strains, locus YJR066W, strain TOR1, active compounds read low
[5] = S. cerevisiae deletion strains, locus YLR113W, strain HOG1, active compounds read low
[6] = S. cerevisiae deletion strains, locus YNL183C, strain NPR1, active compounds read low
[7] = S. cerevisiae deletion strains, locus YOR231W, strain MKK1, active compounds read low
[8] = S. cerevisiae deletion strains, locus YPL256C, strain CLN2, active compounds read low
[9] = S. cerevisiae deletion strains, locus YAL013W, strain DEP1, active compounds read low
[10] = S. cerevisiae deletion strains, locus YDR150W, strain NUM1, active compounds read low
[11] = S. cerevisiae deletion strains, locus YGR078C, strain PAC10, active compounds read low
[12] = S. cerevisiae deletion strains, locus YJR075W, strain HOC1, active compounds read low
[13] = S. cerevisiae deletion strains, locus YMR263W, strain SAP30, active compounds read low
[14] = S. cerevisiae deletion strains, locus YMR307W, strain GAS1, active compounds read low
[15] = S. cerevisiae deletion strains, locus YPL055C, strain LGE1, active compounds read low

Measured: normalized growth

Clc1ccc2c(c1)CCc1cccnc1C2=C1CCNCC1
inactive: [1] 0.968 | [2] 0.986 | [3] 1.04 | [4] 0.932 | [5] 1.03 | [6] 0.965 | [7] 0.992 | [8] 0.972

O=C1CCCCC/C=C/CCCCCCCCO1
inactive: [9] 0.986 | S. cerevisiae deletion strains, locus YBR021W, strain FUR4, active compounds read low 1.01 | S. cerevisiae deletion strains, locus YBR229C, strain ROT2, active compounds read low 1 | S. cerevisiae deletion strains, locus YCL029C, strain bik1, active compounds read low 1 | S. cerevisiae deletion strains, locus YDL035C, strain GPR1, active compounds read low 0.988 | S. cerevisiae deletion strains, locus YDL074C, strain BRE1, active compounds read low 0.949 | S. cerevisiae deletion strains, locus YDL101C, strain DUN1, active compounds read low 0.994 | S. cerevisiae deletion strains, locus YDL134C, strain PPH21, active compounds read low 0.999 | S. cerevisiae deletion strains, locus YDL185W, strain tfp1, active compounds read low 0.999 | S. cerevisiae deletion strains, locus YDL192W, strain arf1, active compounds read low 0.997 | S. cerevisiae deletion strains, locus YDR101C, strain arx1, active compounds read low 0.979 | [10] 1.01 | S. cerevisiae deletion strains, locus YDR162C, strain NBP2, active compounds read low 1 | S. cerevisiae deletion strains, locus YDR318W, strain mcm21, active compounds read low 0.985 | S. cerevisiae deletion strains, locus YDR388W, active compounds read low 0.99 | S. cerevisiae deletion strains, locus YDR502C, strain sam2, active compounds read low 0.969 | S. cerevisiae deletion strains, locus YEL061C, strain CIN8, active compounds read low 0.999 | S. cerevisiae deletion strains, locus YER110C, active compounds read low 0.992 | S. cerevisiae deletion strains, locus YER155C, strain BEM2, active compounds read low 1 | S. cerevisiae deletion strains, locus YER167W, strain BCK2, active compounds read low 0.974 | S. cerevisiae deletion strains, locus YGL078C, strain dbp3, active compounds read low 1 | S. cerevisiae deletion strains, locus YGL086W, strain mad1, active compounds read low 0.988 | S. cerevisiae deletion strains, locus YGL248W, strain PDE1, active compounds read low 1 | [11] 0.946 | S. cerevisiae deletion strains, locus YGR135W, strain pre9, active compounds read low 0.956 | S. cerevisiae deletion strains, locus YGR229C, strain SMI1, active compounds read low 0.893 | S. cerevisiae deletion strains, locus YGR252W, strain gcn5, active compounds read low 0.999 | [1] 0.999 | S. cerevisiae deletion strains, locus YHR079C, strain IRE1 (second series), active compounds read low 0.995 | S. cerevisiae deletion strains, locus YHR094C, strain hxt1, active compounds read low 0.997 | S. cerevisiae deletion strains, locus YHR129C, strain ARP1, active compounds read low 0.988 | S. cerevisiae deletion strains, locus YHR200W, strain rpn10, active compounds read low 1 | S. cerevisiae deletion strains, locus YIL066C, strain RNR3, active compounds read low 0.985 | S. cerevisiae deletion strains, locus YIL073C, strain SPO22, active compounds read low 1.01 | S. cerevisiae deletion strains, locus YIL125W, strain kgd1, active compounds read low 0.985 | S. cerevisiae deletion strains, locus YIR030C, strain dcg1, active compounds read low 1 | [3] 0.924 | S. cerevisiae deletion strains, locus YJL134W, strain LCB3, active compounds read low 1 | S. cerevisiae deletion strains, locus YJL168C, strain set2, active compounds read low 0.988 | S. cerevisiae deletion strains, locus YJL187C, strain SWE1 (second series), active compounds read low 1 | S. cerevisiae deletion strains, locus YJR043C, strain POL32, active compounds read low 0.953 | [12] 0.944 | S. cerevisiae deletion strains, locus YKL009W, strain mrt4, active compounds read low 1.01 | S. cerevisiae deletion strains, locus YKL068W, active compounds read low 1 | S. cerevisiae deletion strains, locus YKL085W, strain MDH1 (second series), active compounds read low 1.01 | S. cerevisiae deletion strains, locus YKL085W, strain MDH1, active compounds read low 1.01 | S. cerevisiae deletion strains, locus YKL190W, strain CNB1, active compounds read low 1 | S. cerevisiae deletion strains, locus YKR001C, strain vps1, active compounds read low 0.948 | S. cerevisiae deletion strains, locus YLR039C, strain RIC1, active compounds read low 0.869 | S. cerevisiae deletion strains, locus YLR058C, strain SHM2, active compounds read low 1 | S. cerevisiae deletion strains, locus YLR102C, strain apc9, active compounds read low 0.997 | S. cerevisiae deletion strains, locus YLR262C, strain YPT6, active compounds read low 0.859 | S. cerevisiae deletion strains, locus YLR268W, strain sec22, active compounds read low 0.975 | S. cerevisiae deletion strains, locus YLR330W, strain CHS5, active compounds read low 1.01 | S. cerevisiae deletion strains, locus YLR342W, strain FKS1 (second series), active compounds read low 0.968 | S. cerevisiae deletion strains, locus YLR371W, strain rom2, active compounds read low 0.999 | S. cerevisiae deletion strains, locus YLR418C, strain cdc73, active compounds read low 0.848 | S. cerevisiae deletion strains, locus YML016C, strain PPZ1, active compounds read low 1.01 | S. cerevisiae deletion strains, locus YML032C, strain rad52, active compounds read low 0.983 | S. cerevisiae deletion strains, locus YML124C, strain tub3, active compounds read low 0.995 | S. cerevisiae deletion strains, locus YMR078C, strain ctf18, active compounds read low 0.99 | S. cerevisiae deletion strains, locus YMR223W, strain ubp8, active compounds read low 0.973 | [13] 0.97 | [14] 0.898 | S. cerevisiae deletion strains, locus YNL067W, strain RPL9B, active compounds read low 1.01 | S. cerevisiae deletion strains, locus YNL128W, strain TEP1, active compounds read low 0.978 | S. cerevisiae deletion strains, locus YNL153C, strain GIM3, active compounds read low 0.972 | S. cerevisiae deletion strains, locus YNL233W, strain BNI4, active compounds read low 0.943 | S. cerevisiae deletion strains, locus YNL250W, strain rad50, active compounds read low 0.99 | S. cerevisiae deletion strains, locus YNL271C, strain bni1, active compounds read low 0.991 | S. cerevisiae deletion strains, locus YNL298W, strain CLA4, active compounds read low 0.993 | S. cerevisiae deletion strains, locus YNL307C, strain MCK1, active compounds read low 0.958 | S. cerevisiae deletion strains, locus YNL322C, strain KRE1, active compounds read low 1 | S. cerevisiae deletion strains, locus YNR052C, strain pop2, active compounds read low 1.01 | S. cerevisiae deletion strains, locus YOL006C, strain TOP1, active compounds read low 0.936 | S. cerevisiae deletion strains, locus YOL012C, strain htz1 0.561 | S. cerevisiae deletion strains, locus YOL147C, strain pex11, active compounds read low 1.01 | S. cerevisiae deletion strains, locus YOR061W, strain CKA2, active compounds read low 1.01 | S. cerevisiae deletion strains, locus YOR069W, strain VPS5, active compounds read low 1 | S. cerevisiae deletion strains, locus YOR136W, strain idh2, active compounds read low 0.992 | S. cerevisiae deletion strains, locus YOR144C, strain elg1, active compounds read low 1 | S. cerevisiae deletion strains, locus YOR184W, strain ser1, active compounds read low 0.955 | S. cerevisiae deletion strains, locus YOR316C, strain cot1, active compounds read low 0.999 | [15] 0.996 | S. cerevisiae deletion strains, locus YPL241C, strain CIN2, active compounds read low 1.01 | S. cerevisiae deletion strains, locus YPR119W, strain clb2, active compounds read low 0.994 | S. cerevisiae deletion strains, locus YPR141C, strain kar3, active compounds read low 0.991 | S. cerevisiae deletion strains, locus YPR163C, strain tif3, active compounds read low 1.01 | S. cerevisiae deletion strains, locus YPR167C, strain met16, active compounds read low 1 | S. cerevisiae deletion strains, strain wtn01, active compounds read low 0.96 | S. cerevisiae strains, strain wild type, active compounds read low 0.97

COC(=O)[C@@H]1C[C@H](OC(C)=O)C(=O)[C@H]2[C@@]1(C)CC[C@H]1C(=O)O[C@H](c3ccoc3)C[C@]21C
inactive: [1] 1 | [2] 0.994 | [3] 1 | [4] 0.936 | [5] 1.03 | [6] 0.957 | [7] 0.985 | [8] 1.01

NC(N)=NCCSSCCN=C(N)N
inactive: [9] 0.949 | S. cerevisiae deletion strains, locus YAL040C, strain CLN3, active compounds read low 0.948 | S. cerevisiae deletion strains, locus YCL061C, strain MRC1 (second series), active compounds read low 0.979 | [10] 0.988 | S. cerevisiae deletion strains, locus YDR363W, strain ESC2, active compounds read low 0.941 | S. cerevisiae deletion strains, locus YER002W, strain NOP16, active compounds read low 0.992 | [11] 0.973 | [12] 0.967 | [13] 0.981 | [14] 0.977 | S. cerevisiae deletion strains, locus YNL175C, strain NOP13, active compounds read low 0.981 | S. cerevisiae deletion strains, locus YNL197C, strain WHI3, active compounds read low 0.972 | S. cerevisiae deletion strains, locus YNL224C, strain SQS1, active compounds read low 1.01 | S. cerevisiae deletion strains, locus YOR083W, strain WHI5 (second series), active compounds read low 0.963 | [15] 0.983
